Experimental findings from ChEMBL document CHEMBL3988442, “University of Dundee, Small-Polar-MMV Screening Library” (2021) are described below.

In experiment [1] the target is T1, Methionyl-tRNA synthetase, putative (Leishmania donovani (strain BPK282A1)) (UniProt E9BF75).
T1 sequence (whole entry): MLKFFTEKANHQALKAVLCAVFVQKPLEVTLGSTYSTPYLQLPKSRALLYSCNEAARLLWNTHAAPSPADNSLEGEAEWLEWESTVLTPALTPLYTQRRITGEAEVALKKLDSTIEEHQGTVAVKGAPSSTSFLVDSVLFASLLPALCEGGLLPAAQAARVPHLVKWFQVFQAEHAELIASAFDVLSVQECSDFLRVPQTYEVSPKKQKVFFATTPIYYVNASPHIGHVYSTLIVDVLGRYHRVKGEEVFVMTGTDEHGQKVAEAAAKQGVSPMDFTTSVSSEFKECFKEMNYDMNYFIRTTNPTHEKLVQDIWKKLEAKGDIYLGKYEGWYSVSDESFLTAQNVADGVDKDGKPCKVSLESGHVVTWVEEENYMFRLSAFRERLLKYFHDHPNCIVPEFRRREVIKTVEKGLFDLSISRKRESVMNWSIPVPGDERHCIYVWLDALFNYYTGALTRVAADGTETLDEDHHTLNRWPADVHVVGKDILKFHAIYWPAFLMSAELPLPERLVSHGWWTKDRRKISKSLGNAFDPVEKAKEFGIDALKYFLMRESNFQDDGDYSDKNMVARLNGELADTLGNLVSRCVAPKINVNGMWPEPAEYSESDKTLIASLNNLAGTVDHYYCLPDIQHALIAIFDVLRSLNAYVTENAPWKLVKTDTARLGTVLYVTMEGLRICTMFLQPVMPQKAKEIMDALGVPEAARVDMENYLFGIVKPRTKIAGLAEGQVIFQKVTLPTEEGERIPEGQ
Briefly: Leishmania donovani Methionine tRNA synthetase (LdMetRS):v7. Dose response assay. Type of experiment: functional. The arrangement: conc 80 nM, time 150 minutes.

The target of experiment [2] is Protein translocase subunit SecA (Escherichia coli (strain K12)) (UniProt P10408). Description: Assay to Identify E. coli SecA ATPase Inhibitors. Type of experiment: functional. Further details: scale not given: direction of the effect not stated beside the values. To be noted: 30 µM.
The target of experiment [3] is T2, Ubiquitin-activating enzyme e1, putative (Leishmania donovani (strain BPK282A1)) (UniProt E9BSI1).
T2 sequence (whole entry): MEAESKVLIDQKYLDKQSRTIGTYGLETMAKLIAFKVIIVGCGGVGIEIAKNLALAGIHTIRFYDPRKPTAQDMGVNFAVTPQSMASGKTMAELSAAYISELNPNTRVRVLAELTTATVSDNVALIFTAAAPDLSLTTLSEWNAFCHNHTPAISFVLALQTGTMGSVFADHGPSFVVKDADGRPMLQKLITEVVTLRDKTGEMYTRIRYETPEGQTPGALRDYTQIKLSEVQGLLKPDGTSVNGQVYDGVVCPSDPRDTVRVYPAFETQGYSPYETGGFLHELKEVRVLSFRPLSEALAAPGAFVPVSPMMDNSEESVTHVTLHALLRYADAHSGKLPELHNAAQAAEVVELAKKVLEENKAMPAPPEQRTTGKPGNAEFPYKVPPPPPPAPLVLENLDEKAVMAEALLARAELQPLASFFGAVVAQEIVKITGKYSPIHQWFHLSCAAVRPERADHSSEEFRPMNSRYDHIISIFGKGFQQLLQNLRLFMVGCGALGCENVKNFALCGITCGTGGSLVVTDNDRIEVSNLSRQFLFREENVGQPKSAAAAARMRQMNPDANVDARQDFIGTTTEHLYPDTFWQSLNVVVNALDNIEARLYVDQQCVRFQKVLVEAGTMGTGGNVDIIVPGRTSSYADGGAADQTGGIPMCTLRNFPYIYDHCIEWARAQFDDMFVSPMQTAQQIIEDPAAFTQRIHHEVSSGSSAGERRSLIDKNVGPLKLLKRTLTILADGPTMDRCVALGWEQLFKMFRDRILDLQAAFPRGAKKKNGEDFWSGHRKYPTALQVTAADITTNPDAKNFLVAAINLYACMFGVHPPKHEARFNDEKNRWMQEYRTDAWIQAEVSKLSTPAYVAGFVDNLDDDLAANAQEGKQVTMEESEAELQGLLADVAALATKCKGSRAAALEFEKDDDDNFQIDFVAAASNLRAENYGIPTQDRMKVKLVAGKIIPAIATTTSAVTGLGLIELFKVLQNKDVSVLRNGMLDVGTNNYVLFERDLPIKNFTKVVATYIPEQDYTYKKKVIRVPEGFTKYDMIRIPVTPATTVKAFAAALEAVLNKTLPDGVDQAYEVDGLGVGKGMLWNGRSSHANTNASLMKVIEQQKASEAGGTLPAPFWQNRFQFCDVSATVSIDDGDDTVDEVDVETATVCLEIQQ
Briefly: Leishmania donovani Ubiquitin Activating Enzyme (LdE1). Conditions: 30 µM. It is filed as functional. Further details: scale not given: direction of the effect not stated beside the values.

Experiment [4] concerns the target AMP-activated protein kinase, AMPK (Homo sapiens) (UniProt P54646+O43741+P54619+Q9UGJ0+Q9Y478+Q13131+Q9UGI9). Description: AMP-dependent Kinase enzyme assay. An in vitro enzyme assay that detects ADP turnover that is directly proportional to AMPK activity. This uses naive AMPK that is activated during the assay with MK-8722. It is filed as functional. The arrangement: scale not given: direction of the effect not stated beside the values. To be noted: 30 µM.

In experiment [5] the target is Sialic acid-binding Ig-like lectin 9 (Homo sapiens) (UniProt Q9Y336). Description: Hs-Siglec9 ALPHAscreen SOP 20170721. Further details: scale not given: direction of the effect not stated beside the values. To be noted: 10 µM. On the technique in general: Alpha assays give light when donor and acceptor beads are brought close together.
For another experiment, the system named is Trypanosoma cruzi. Description: Trypanosoma cruzi phosphomannomutase and mannose-1-phosphate guanylyltransferase assay. Type of experiment: functional. Further details: scale not given: direction of the effect not stated beside the values. To be noted: 10 µM.
Experiment [6] concerns the target T3, Arginase-2, mitochondrial (Homo sapiens) (UniProt P78540).
T3 sequence (whole entry): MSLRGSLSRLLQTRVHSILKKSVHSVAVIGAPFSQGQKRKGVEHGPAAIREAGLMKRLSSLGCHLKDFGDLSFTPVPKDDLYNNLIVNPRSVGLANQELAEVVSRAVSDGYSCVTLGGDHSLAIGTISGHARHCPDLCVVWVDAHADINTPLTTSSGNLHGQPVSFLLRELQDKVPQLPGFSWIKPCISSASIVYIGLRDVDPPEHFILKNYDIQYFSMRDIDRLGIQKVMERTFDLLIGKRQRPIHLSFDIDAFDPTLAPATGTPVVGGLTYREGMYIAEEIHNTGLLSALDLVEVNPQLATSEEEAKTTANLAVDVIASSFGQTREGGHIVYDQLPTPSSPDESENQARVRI
Description: in vitro enzyme assay to detect the production of urea directly proportional to the activity of Arginase II. Type of experiment: functional. Further details: scale not given: in the data most compounds retested in dose-response had high values.

In experiment [7] the target is T4, Proteasome subunit beta (Trypanosoma cruzi) (UniProt O96673).
T4 sequence (whole entry): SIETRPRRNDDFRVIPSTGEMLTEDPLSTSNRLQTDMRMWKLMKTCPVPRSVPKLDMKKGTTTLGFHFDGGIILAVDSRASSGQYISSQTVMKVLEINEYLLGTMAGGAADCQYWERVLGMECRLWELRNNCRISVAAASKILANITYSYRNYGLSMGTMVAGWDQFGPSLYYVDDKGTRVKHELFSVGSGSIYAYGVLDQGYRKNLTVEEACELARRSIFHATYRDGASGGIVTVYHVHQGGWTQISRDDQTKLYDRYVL
Briefly: Trypanosoma cruzi proteasome chymotrypsin-like activity (TcProtChymo) assay. To be noted: 9.37 µM. Type of experiment: functional. The arrangement: scale not given: in the data most compounds retested in dose-response had high values.

For a further experiment, the species on record is Homo sapiens. Briefly: To identify inhibition of the IFN signalling (Jak-Stat) pathway via expression of an eGFP reporter gene under the control of an IFN-stimulated response element (ISRE) containing MxA promoter. It is filed as functional. The arrangement: scale not given: direction of the effect not stated beside the values. Conditions: 30 µM. (In a reporter assay the amount or activity of a reporter protein is the signal.)

Experiment [8] deals with T5, Tyrosyl-tRNA synthetase, putative (Trypanosoma cruzi (strain CL Brener)) (UniProt Q4DSP6).
T5 sequence (whole entry): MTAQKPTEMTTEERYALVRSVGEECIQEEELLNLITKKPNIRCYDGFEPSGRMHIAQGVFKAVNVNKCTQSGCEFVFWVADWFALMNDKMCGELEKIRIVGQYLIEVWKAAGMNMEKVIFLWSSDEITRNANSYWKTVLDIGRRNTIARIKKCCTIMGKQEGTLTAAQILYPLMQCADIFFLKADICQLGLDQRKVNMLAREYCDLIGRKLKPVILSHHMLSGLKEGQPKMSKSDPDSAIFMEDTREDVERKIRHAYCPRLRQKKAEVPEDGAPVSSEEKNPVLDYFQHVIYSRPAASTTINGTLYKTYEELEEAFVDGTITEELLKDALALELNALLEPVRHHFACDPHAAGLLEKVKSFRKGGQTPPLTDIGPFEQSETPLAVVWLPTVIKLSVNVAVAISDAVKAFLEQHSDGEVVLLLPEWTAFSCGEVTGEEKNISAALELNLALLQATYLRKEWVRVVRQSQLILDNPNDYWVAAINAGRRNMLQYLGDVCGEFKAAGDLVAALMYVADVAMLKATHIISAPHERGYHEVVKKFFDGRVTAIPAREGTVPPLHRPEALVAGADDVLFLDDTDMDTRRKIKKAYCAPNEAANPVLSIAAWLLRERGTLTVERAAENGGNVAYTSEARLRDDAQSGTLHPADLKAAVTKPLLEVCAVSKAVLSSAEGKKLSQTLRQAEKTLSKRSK
Briefly: Trypanosoma cruzi tyrosyl tRNA synthetase (TcYRS) _High Tyrosine SOP. Further details: scale not given: in the data most compounds retested in dose-response had high values. It is filed as functional. Conditions: 30 µM.

Experiment [9] has as its target T5, Tyrosyl-tRNA synthetase, putative (Trypanosoma cruzi (strain CL Brener)). Briefly: Trypanosoma cruzi tyrosyl tRNA synthetase (TcYRS) SOP. To be noted: 30 µM. Type of experiment: functional. The arrangement: scale not given: direction of the effect not stated beside the values.
Experiment [10] deals with Chromo domain-containing protein 1 (Saccharomyces cerevisiae (strain ATCC 204508 / S288c) (Baker's yeast)) (UniProt P32657). Briefly: ScCHD-1 Enzyme Inhibition Assay. Type of experiment: functional. Further details: scale not given: in the data most compounds retested in dose-response had high values. Conditions: 30 µM.

For some of these results: Results with a measured potency or affinity are listed apart.

Sialic acid-binding Ig-like lectin 9 (Homo sapiens), sequence (Q9Y336 whole entry): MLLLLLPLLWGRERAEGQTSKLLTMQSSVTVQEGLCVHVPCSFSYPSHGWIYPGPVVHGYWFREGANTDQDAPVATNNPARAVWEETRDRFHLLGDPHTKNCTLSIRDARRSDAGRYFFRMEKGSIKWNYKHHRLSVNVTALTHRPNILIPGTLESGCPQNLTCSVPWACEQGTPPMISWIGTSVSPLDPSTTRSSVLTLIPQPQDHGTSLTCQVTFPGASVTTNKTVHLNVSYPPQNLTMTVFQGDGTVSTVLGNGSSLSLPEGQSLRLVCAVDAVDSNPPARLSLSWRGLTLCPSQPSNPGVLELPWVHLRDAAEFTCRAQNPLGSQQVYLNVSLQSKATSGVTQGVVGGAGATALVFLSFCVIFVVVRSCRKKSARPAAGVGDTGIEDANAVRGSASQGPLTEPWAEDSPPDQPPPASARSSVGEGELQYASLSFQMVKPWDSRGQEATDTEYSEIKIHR
Protein translocase subunit SecA (Escherichia coli (strain K12)), sequence (P10408 whole entry): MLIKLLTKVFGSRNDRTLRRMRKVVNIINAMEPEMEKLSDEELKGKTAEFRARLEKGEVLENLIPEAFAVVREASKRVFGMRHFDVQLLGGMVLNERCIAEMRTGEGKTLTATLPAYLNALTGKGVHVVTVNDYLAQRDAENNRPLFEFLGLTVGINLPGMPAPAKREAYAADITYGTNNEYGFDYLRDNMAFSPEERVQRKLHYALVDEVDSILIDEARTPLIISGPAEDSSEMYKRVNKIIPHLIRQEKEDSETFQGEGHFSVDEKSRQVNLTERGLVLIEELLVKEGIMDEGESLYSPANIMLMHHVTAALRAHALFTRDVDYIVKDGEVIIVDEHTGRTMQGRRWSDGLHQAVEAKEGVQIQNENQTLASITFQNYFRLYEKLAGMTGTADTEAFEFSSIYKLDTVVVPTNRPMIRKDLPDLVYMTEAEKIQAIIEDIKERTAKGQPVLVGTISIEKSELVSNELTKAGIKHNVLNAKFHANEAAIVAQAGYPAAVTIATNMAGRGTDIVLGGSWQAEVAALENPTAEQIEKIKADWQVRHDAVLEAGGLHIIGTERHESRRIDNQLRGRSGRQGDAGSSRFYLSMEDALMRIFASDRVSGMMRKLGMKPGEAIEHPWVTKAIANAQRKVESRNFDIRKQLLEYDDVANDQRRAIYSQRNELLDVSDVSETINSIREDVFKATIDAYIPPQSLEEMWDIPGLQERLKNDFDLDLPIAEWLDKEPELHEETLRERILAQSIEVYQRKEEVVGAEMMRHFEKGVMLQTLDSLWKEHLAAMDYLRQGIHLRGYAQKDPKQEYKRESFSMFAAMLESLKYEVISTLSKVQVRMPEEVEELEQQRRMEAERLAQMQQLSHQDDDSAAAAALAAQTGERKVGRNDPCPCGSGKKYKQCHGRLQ
Chromo domain-containing protein 1 (Saccharomyces cerevisiae (strain ATCC 204508 / S288c) (Baker's yeast)), sequence (P32657 whole entry, the tested form may be a part): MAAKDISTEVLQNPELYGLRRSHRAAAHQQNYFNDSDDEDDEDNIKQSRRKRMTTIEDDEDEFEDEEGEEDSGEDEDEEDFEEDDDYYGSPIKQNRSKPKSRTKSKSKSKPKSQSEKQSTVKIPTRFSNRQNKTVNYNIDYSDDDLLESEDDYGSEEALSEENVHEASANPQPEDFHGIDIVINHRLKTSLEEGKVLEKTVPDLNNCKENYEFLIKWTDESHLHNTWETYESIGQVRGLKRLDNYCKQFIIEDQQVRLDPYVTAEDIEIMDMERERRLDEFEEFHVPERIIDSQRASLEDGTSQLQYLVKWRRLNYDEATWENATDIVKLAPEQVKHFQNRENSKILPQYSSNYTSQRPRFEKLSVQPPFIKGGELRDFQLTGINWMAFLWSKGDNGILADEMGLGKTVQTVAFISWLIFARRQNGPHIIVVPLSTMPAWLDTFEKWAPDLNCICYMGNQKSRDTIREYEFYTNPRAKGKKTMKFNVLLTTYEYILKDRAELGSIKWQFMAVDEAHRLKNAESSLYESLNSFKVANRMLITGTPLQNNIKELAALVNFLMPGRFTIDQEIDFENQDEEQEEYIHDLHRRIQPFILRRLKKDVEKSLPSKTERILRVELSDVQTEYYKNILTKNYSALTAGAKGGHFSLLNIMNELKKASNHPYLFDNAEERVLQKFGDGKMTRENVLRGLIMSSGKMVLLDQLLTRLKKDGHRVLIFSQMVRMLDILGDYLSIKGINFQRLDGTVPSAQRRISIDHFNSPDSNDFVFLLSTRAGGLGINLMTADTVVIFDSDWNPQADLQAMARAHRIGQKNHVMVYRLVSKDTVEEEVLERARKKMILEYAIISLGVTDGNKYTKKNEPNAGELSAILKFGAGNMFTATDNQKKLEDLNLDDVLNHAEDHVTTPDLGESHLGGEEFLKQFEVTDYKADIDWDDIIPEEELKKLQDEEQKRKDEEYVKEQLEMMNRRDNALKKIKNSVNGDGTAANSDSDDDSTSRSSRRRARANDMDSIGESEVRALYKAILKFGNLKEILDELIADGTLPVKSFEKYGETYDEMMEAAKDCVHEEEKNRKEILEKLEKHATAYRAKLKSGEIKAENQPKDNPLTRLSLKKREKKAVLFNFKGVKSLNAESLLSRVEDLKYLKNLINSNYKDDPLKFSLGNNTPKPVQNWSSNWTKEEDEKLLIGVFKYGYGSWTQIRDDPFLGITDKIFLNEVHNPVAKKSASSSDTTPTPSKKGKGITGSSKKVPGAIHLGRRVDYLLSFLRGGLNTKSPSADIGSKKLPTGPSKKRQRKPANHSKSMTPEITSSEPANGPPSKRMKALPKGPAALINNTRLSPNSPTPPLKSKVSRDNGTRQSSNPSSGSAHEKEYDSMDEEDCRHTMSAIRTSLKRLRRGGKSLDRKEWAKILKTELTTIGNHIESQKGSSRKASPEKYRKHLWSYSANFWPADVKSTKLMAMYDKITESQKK

Take `O=C(CCC1CCCC1)N1CCC(c2ncc3c(n2)CCNC3)CC1`: the PXC50 in experiment [1] (MAX_EFFECT 18.13380282) and in experiment [1] (MAX_EFFECT 20.42755344) was under 4 each time. The Percent Effect in experiment [2] was -7.04%; in [3], 14.9%; in experiment [4] it was 0.0771%; in experiment [5], 5.51%; in the experiment with Trypanosoma cruzi it was 2.57%; in experiment [6] (33.3 µM), -6.26%. Further, the Percent Effect in experiment [7] was 8.42%; in the experiment filed under Homo sapiens, 31.7%; in experiment [8], 10.8%; in experiment [9], 19.5%; in experiment [10] it was -23.3%.

As for `Cn1cc(CC2CCN(C(=O)NCc3cn4ccsc4n3)C2)cn1` (centres undefined), the Percent Effect in experiment [2] was -6.21%; in [3] it was 13.2%; in experiment [4], -5.79%; in experiment [5] it was -0.407%; in the experiment on Trypanosoma cruzi, 5.36%; in experiment [6] (30 µM) it was 2.7%. Also, the Percent Effect was -18.9% in [6] (33.3 µM); 12.2% in [7]; 4.6% in the experiment listed under Homo sapiens; 6.38% in [8]; 18.2% in experiment [9]; -14.5% in experiment [10].

Take `CCn1cnnc1CNc1nc(C)nc2scc(CC(C)C)c12`: the PXC50 in experiment [1] (MAX_EFFECT 12.79373368) and in [1] (MAX_EFFECT 13.05483029) was under 4 throughout. In addition, the Percent Effect in experiment [4] was -1.1%.

For `Cc1ccccc1-c1cncc(C2CCN(C(=O)CN(C)C)CC2)n1`, the Percent Effect in experiment [2] was -4.06%; in experiment [3], 6.76%; in [4] it was 14.4%; in experiment [5], -6.59%; in the experiment on Trypanosoma cruzi it was -4.74%; in experiment [6] (30 µM), -1.62%. Besides, the Percent Effect in [6] (33.3 µM) is -8.59%; in [7], 9.83%; in the experiment listed under Homo sapiens, 19.1%; in experiment [8], 0%; in experiment [9], 1.3%; in experiment [10] it was -14.4%.

For `COCCC(=O)N1CCC2(COCc3c(C)nc(NCC4CC4)nc32)C1` (centres undefined), the Percent Effect in experiment [2] was -1.4%; in experiment [3] it was 13.3%; in experiment [4], 11.3%; in experiment [5], 1.42%; with Trypanosoma cruzi, -5.32%; in experiment [6] (30 µM), 4.87%. Further, the Percent Effect in experiment [6] (33.3 µM) was -3.03%; in experiment [7], 15.4%; in the experiment listed under Homo sapiens, 4.83%; in experiment [8], 1.06%; in experiment [9], 11.5%; in experiment [10], -2.58%.

With `COc1ccccc1Oc1ncccc1CNC(=O)[C@@H](C)NC(C)=O`, the Percent Effect in [2] was -1.21%; in experiment [3], -4.17%; in [4], -4.59%; in [5], -7.34%; in the experiment on Trypanosoma cruzi it was -3.98%; in experiment [6] (30 µM), 4.87%. The Percent Effect is 2.21% in experiment [6] (33.3 µM); -0.526% in [7]; 2.14% in the experiment filed under Homo sapiens; 2.1% in experiment [8]; -2.56% in experiment [9]; 2.74% in experiment [10].
